Bioassay records as filed in PubChem BioAssay.
Shown are actives, neighbours in structure and some others; about 1.3% of the full set was active somewhere.
PKA-R2B act – activators of PKA-R2B holoenzyme, primary screen, biochemical, fluorescence polarization, Cy5-IP20, human | cAMP-dependent protein kinase catalytic subunit beta (Homo sapiens) + cAMP-dependent … | 340,000 compounds, 0.079% hits | AID 504700, 2011 | activation, % at 11.4 µM | PKA-R2B holoenzyme dissociation; R2B truncated from residue 108, S112A mutant; 0% DMSO only, 100% 113 µM cGMP;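 active = activation above a cutoff set at the mean over all compounds plus 3 SD, cut at about 18% in these data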;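 note: higher means more holoenzyme dissociation and a rise in polarization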
Rpn11 block – Rpn11 (PSMD14) deubiquitinase inhibitors, primary screen, biochemical, fluorescence polarization, uHTS; 360,000 compounds, 0.59% hits; 26S proteasome non-ATPase regulatory subunit 14 (Homo sapiens), O00487; calls only at 20 µM; human 26S proteasome, Ub4-pepOG fluorescence polarization; 20S core pre-blocked with epoxomicin;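 active = inhibition at 20 µM, scaled to each plate's controls, above about 33%, limit read from the data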
Neddylation inh – inhibitors of cullin neddylation, primary screen, biochemical, TR-FRET, uHTS, NAE and Ubc12; NEDD8-conjugating enzyme Ubc12 (Homo sapiens) + NEDD8-activating enzyme E1 regulatory …; inhibition, % at 25 µM; 360,000 compounds, 0.58% hits; AID 651699, 2012; in the data active = inhibition above about 36%
Target sequence (P61081 whole entry, looked up): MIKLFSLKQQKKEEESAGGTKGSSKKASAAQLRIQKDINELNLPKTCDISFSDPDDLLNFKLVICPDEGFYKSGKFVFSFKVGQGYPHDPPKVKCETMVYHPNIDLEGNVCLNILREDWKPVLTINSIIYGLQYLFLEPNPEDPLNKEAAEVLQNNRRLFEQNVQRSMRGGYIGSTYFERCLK
Target sequence (Q13564 whole entry, looked up): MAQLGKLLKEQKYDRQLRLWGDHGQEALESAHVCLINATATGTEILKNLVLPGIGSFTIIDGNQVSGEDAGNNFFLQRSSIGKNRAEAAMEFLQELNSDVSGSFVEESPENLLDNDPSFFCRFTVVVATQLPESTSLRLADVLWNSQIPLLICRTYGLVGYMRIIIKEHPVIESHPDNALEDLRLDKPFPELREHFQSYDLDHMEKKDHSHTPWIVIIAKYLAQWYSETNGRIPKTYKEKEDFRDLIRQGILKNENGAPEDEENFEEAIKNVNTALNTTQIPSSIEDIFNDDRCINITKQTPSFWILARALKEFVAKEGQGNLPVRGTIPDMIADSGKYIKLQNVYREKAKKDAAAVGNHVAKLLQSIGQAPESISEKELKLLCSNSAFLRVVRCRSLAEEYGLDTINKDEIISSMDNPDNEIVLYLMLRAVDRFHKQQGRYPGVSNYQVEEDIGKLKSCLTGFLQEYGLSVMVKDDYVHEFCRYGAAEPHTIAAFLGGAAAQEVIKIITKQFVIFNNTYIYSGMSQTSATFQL
PKA-R1A act – activators of PKA-R1A holoenzyme, primary screen, biochemical, fluorescence polarization, Cy5-IP20, bovine R1A, mouse PKAc | cAMP-dependent protein kinase type I-alpha regulatory subunit (Bos taurus) + … | PKA-R1A dissociation; scaled: DMSO 0%, 113 µM cGMP 100% | activation, % at 11.4 µM | 340,000 compounds, 0.083% hits | AID 504707, 2011;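 active = percent activation above the mean of all tested compounds plus 3 SD, cut at about 19% in these data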;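 note: higher means more PKAc released from R1A so a rise in polarization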
Rpn11 inh conf – Rpn11 (PSMD14) deubiquitinase inhibitors, confirmation, biochemical, fluorescence polarization, single concentration. shares compounds with Rpn11 block. purified human 26S proteasome, Ub4-pepOG fluorescence polarization; proteasome pretreated with epoxomicin. inhibition, % at 20 µM. 1,900 compounds, 29% hits. AID 602318, 2012
MMP-2 counter – MMP-2 enzyme inhibition, confirmation, counter-screen for RPN11 inhibitor project, biochemical, fluorescence, single concentration; shares compounds with Rpn11 block; recombinant MMP-2, FRET peptide cleavage fluorescence; inhibition, % at 20 µM; 1,900 compounds, 4% hits;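 note: human MMP-2 activated beforehand with APMA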
Thrombin inh – bovine thrombin protease inhibition, confirmation, counter-screen for Rpn11 inhibitor project, biochemical, fluorescence polarization, single concentration; 1,900 compounds, 13% hits; bovine thrombin cleavage of Ub4-pepOG; inhibition, % at 20 µM; AID 602333, 2012; shares compounds with Rpn11 block;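 active = mean inhibition at least 40% at 20 µM, or signal 3 deviations below plate average, so some actives read negative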;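 note: plate controls were thrombin with DMSO for no effect and buffer wells lacking thrombin for full effect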
* = called active by the depositor; i = inactive; nt = not tested or not shown; + = active, no number. Cut-off read from the data, not from the text of the source, unless noted: active = inhibition above about 40%; inactive = the rest.

SMILES | PKA-R2B act | Rpn11 block | Neddylation inh | PKA-R1A act | Rpn11 inh conf | MMP-2 counter | Thrombin inh
COc1ccc(CCn2c(C)cc(C(=O)COC(=O)c3ccc(NC(=O)CC#N)cc3)c2C)cc1 | 8 | nt | -8 | -9 | nt | nt | nt
COc1cccc(C=NNC(=O)CCCC(=O)NN=Cc2cccc(OC)c2)c1 | -4 | i | 9 | 6 | nt | nt | nt
O=S(=O)(NCCc1ccc(Cl)cc1)c1cccc2cccnc12 | -7 | i | -1 | -7 | nt | nt | nt
O=C(CSc1ccc(S(=O)(=O)N2CCCC2)cn1)Nc1ccc([N+](=O)[O-])cc1C(F)(F)F | -12 | i | -57 | -2 | nt | nt | nt
O=C1CSC(=S)N1N=Cc1ccc(Cl)s1 | -14 | + | -19 | 4 | 41* | 31 | 37
O=C(NCCc1ccccc1)c1ccc(NS(=O)(=O)c2ccc3[nH]c(=O)[nH]c3c2)cc1 | -15 | i | 6 | 0 | nt | nt | nt
Cc1cc(C)c2nc(NNC(=O)c3cc(=O)c4ccccc4o3)sc2c1 | -8 | + | -10 | -9 | 34 | -18 | 9
N/C(=N\OC(=O)c1cccc2ccccc12)c1cccc([N+](=O)[O-])c1 | -1 | + | -20 | 2 | 13 | 32 | -6
COc1ccc(-c2ccc3c(c2)O/C(=C\c2ccsc2)C3=O)cn1 | -5 | + | nt | -10 | -1 | -11 | -16
CSc1nc2nccc(-c3ccc(Cl)cc3)n2n1 | -1 | + | 11 | -4 | 36 | 66* | -10
CC(C(=O)NCCN1C(=O)S/C(=C\c2cccnc2)C1=O)N1C(=O)c2ccccc2C1=O (stereo not drawn) | 0 | i | -29 | 1 | nt | nt | nt
COc1ccc(/C=C/C(=O)Nc2ccc(OC)cc2[N+](=O)[O-])cc1 | -7 | + | -18 | 7 | 39 | -20 | 14
O=C(COC(=O)c1ccc[nH]c1=O)NC1CCCc2ccccc21 (stereo not drawn) | 3 | i | 0 | -4 | nt | nt | nt
N#CCC(=O)Nc1ccc(C(=O)OCC(=O)c2ccc3c(c2)NC(=O)CO3)cc1 | -1 | + | 33 | -6 | 21 | -3 | 25
Cc1ccc2[nH]c(=O)c(CN(CCc3ccccc3)C(c3nnnn3Cc3ccco3)C(C)C)cc2c1 (stereo not drawn) | 3 | + | -28 | -6 | 24 | 9 | 2
CC(=O)Nc1ccc(S(=O)(=O)N2CCN(C(=O)C3COc4ccccc4O3)CC2)cc1 (stereo not drawn) | 5 | i | 3 | 4 | nt | nt | nt
COc1ccc(CS(=O)(=O)CC2(O)CCN(C(=O)c3cccc(C(F)(F)F)c3)CC2)cc1 | -11 | i | -1 | 0 | nt | nt | nt
CCOc1ccc(NC(=O)NNC(=O)c2ccc3ccccc3c2O)cc1 | 1 | i | 36 | -19 | nt | nt | nt
CN1CCc2nc(NC(=O)c3cccc(S(=O)(=O)N4CCc5ccccc54)c3)sc2C1 | 3 | + | 29 | 9 | 4 | 11 | -3
Cc1ccc(/C=C2\C(=N)N3N=C(CC(=O)N4CCOCC4)SC3=NC2=O)o1 | -6 | i | -22 | -5 | nt | nt | nt
CC1(C)Cc2c(sc3nc(-c4ccccc4)n(N)c(=O)c23)CO1 | -15 | i | 15 | -6 | nt | nt | nt
COc1ccc(-n2c(C)cc(/C=C3\C(=N)N4N=C(CC(=O)N5CCOCC5)SC4=NC3=O)c2C)c(OC)c1 | 0 | + | 20 | -6 | 17 | 13 | 4
CCOC(=O)COc1ccccc1C(=O)c1cnn(-c2ccccc2)c1 | 7 | i | -10 | 5 | nt | nt | nt
COCCNC(=O)c1c(N)n(CCCn2ccnc2)c2nc3ccccc3nc12 | -1 | + | nt | -5 | -18 | -17 | -15
CC(C)NC(=S)N/N=C/c1sc(N2CCCCC2)nc1-c1cccs1 | -1 | + | 24 | 1 | 46* | 34 | 8
SMILES | PKA-R2B act | Rpn11 block | Neddylation inh | PKA-R1A act | Rpn11 inh conf | MMP-2 counter | Thrombin inh
Cc1ccc(NC(=O)CN2C(=O)N/C(=C\c3ccco3)C2=O)cc1 | 0 | + | 0 | 0 | -9 | -7 | -11
Cc1nn(-c2ccccc2)c(Cl)c1/C=C1\SC(=S)NC1=O | -4 | + | -18 | -7 | -7 | 14 | -7
COc1cccc(C(=O)CN2C(=O)C(C)(C)Oc3ccc(C(=O)N4CCCCCC4)cc32)c1 | -2 | + | 5 | 2 | -4 | -42 | -14
Cc1ccc(N(C(=O)CNC(=O)c2ccco2)C(C(=O)NC2CCCCC2)c2ccncc2)c(C)c1 (stereo not drawn) | 4 | i | 10 | -5 | nt | nt | nt
COc1cccc(C(=O)Nc2sc3c(c2C(=O)O)CCCC3)c1 | -4 | i | 31 | -4 | nt | nt | nt
O=C1Cc2cc(NS(=O)(=O)c3ccc([N+](=O)[O-])cc3)cc3c2N1CCC3 | -7 | i | -21 | 0 | nt | nt | nt
CCOc1ccc(CCNC(=O)c2nnn(CC(=O)Nc3ccc(C)cc3)c2N)cc1OCC | 0 | + | 8 | 2 | 87* | -6 | 2
CC(=O)c1cccc(NS(=O)(=O)N(C)C)c1 | -17 | + | -1 | -10 | -2 | -4 | -7
Cc1cc(/C=C2\C(=N)N3C(SCc4ccccc4)=NSC3=NC2=O)c(C)n1Cc1ccccc1 | -10 | + | -9 | -1 | -1 | -28 | -36
COc1ccc(-n2nc3c(N4CCC(C(=O)NCc5ccccc5C)CC4)nnc(C)c3c2C)cc1 | 8 | + | 22 | 2 | 34 | -331 | 17
Cc1c(OC(C)C(=O)NCCN2CCOCC2)ccc2c3c(c(=O)oc12)CCC3 (stereo not drawn) | -9 | i | nt | -15 | nt | nt | nt
COc1ccc2[nH]c(=O)c(C(c3nnnn3C3CCCCC3)N3CCN(C)CC3)cc2c1 (stereo not drawn) | -8 | i | nt | -3 | nt | nt | nt
COc1cc(/C=C2/SC(=S)N(c3c(C)n(C)n(-c4ccccc4)c3=O)C2=O)ccc1O | 1 | + | -39 | -9 | 63* | -10 | 43*
COc1ccc(C)cc1S(=O)(=O)NC(C)C(=O)Nc1ccc2c(c1)OCO2 (stereo not drawn) | 4 | i | -4 | -7 | nt | nt | nt
